Laboratory results published in PubChem BioAssay AID729 (The Scripps Research Institute Molecular Screening Center, 2007).
Screen size: about 97,000 compounds; about 450 (0.46%) were called active. Rule as the data show it: active = activation above about 16%; inactive = the rest. The entries come from a sample that favours actives as a whole.

target: Sphingosine 1-phosphate receptor 2 (Homo sapiens) (UniProt O95136); assay: activation of human S1P2 receptor – cell-based, primary screen (AID 729); details: S1P2-expressing cell line, agonist reporter read-out; at 4.5 µM; active compounds read high;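 also: 0% = vehicle low control and 100% = maximal reference agonist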
Sequence (O95136 whole entry, looked up): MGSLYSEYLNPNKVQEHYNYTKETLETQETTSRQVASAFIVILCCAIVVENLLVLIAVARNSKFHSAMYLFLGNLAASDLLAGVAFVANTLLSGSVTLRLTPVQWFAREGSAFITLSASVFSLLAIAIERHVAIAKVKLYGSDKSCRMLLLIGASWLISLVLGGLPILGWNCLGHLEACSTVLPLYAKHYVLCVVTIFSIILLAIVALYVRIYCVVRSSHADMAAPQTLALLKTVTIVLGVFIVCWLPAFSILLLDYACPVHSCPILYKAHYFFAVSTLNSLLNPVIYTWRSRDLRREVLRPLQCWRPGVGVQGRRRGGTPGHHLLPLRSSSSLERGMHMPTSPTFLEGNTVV

activation, inactive:
CC(C)C(NS(=O)(=O)c1cccs1)C(=O)Nc1nc(C(C)(C)C)cs1 (stereo unspecified) -5.87%
Cc1ccc(-n2c(=O)c(C#N)cc3c(=O)n4ccccc4nc32)cc1C 5.21%
Cc1ccc(-c2csc(SCC(=O)Nc3cc(C)on3)n2)cc1 -3.51%
CC(C)C(=O)Nc1ccc2c(c1)oc1ccccc12 0.25%
COc1ccc(C(=O)/C=C/Nc2ccccn2)cc1 1.74%
O=[N+]([O-])c1ccc(Oc2ccc(F)cc2Br)c2ccncc12 -12.3%
CCOc1ccccc1N(CC(=O)Nc1ccccc1C(=O)OC)S(C)(=O)=O -7.41%
COc1ccccc1/C=C/C1=NC(=C\N(C)C)/C(=O)O1 3.03%
CCCc1nc2oc3c(OCC)ncnc3c2c2c1COC(C)(C)C2 -0.19%
CC1Cc2ccccc2N1CC(=O)Nc1ccc2c(c1)OC(F)(F)O2 (stereo unspecified) 2.93%
Nc1c(-c2ccc(F)cc2)cnn1C1CCS(=O)(=O)C1 (stereo unspecified) -4.76%
CCOC(=O)c1sc(NC(=O)c2ccncc2)nc1C -5.01%
O=C(Cc1ccccc1)N/N=C/c1ccc(Cl)cc1Cl 2.34%
Cc1ccc(-c2nc(C)sc2CC(=O)O)cc1 -2.07%
N#CCSc1nc2c(c(=O)n1Cc1ccccc1)C1(CCCC1)Cc1ccccc1-2 -7.66%
COc1ccc(/C=N/Nc2nc3ccccc3o2)cc1OC 1.35%
C=CCn1c(-c2ccc(Cl)cc2)ccc(C#N)c1=O -1.04%
O=C(CN1CCSCC1)N/N=C/c1ccc(F)cc1F -0.59%
CC(C)n1c(-c2cccs2)nc2ccccc21 -0.76%
Cc1ccc(CNC(=O)C2CCCN2C(=O)NCc2ccccc2)cc1 (stereo unspecified) -8.36%
CCOc1ccc(NC(=O)CN(C)CC(=O)Nc2cccc(Cl)c2C)cc1OCC -8.46%
NC1=NC(=O)C2(COC(c3ccccc3Cl)OC2)S1 (stereo unspecified) -5.49%
CCc1c(O)cc2n(c1=O)-c1ccccc1C2(C)C -1.15%
CSc1nc(-c2ccco2)nn1C(=O)CCc1ccccc1 -4.35%

activation, active:
Nc1nnc(SCCN2C(=O)c3ccccc3S2(=O)=O)s1 17.5%
CSc1nc2ccccc2cc1/C=C(\C#N)c1ccc(Cl)cc1Cl 19.8%
